Results reported in PubChem BioAssay (NCI).
About 83,000 compounds went through this panel and 20% of them were active in at least one assay; those are over-represented in the sample as a whole.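 Testing used 96-well plates and a 48-hour single-concentration exposure. Example: -40 means 40% of the starting cells died.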 Calls of active or inactive are those of the source. How the source made its calls: active means growth percent below 10; inactive means the rest.

Key:
Test in all cases: NCI-60 one-dose screen, 48 h (100 = growth as untreated, 0 = no growth, -100 = all killed)
Settings in all cases: 10 µM unless noted
T-47D breast = tested on: T-47D breast
BT-549 breast = tested on: BT-549 breast
MDA-MB-435 melanoma = tested on: MDA-MB-435 melanoma
SW-620 colon = tested on: SW-620 colon
MCF7 breast = tested on: MCF7 breast
HCT-116 colon = tested on: HCT-116 colon
HCC-2998 colon = tested on: HCC-2998 colon
KM12 colon = tested on: KM12 colon

Measured: growth

Fc1ccc(/C=C/c2cc(/C=C/c3ccc(F)cc3)n(-c3cc(F)cc(F)c3)n2)cc1
inactive: T-47D breast 80.2% | BT-549 breast 97.6% | MDA-MB-435 melanoma 103% | SW-620 colon 104% | MCF7 breast 89% | HCT-116 colon 84.5% | HCC-2998 colon 93.4% | KM12 colon 105%

C#C[C@]1(O)CC[C@H]2[C@@H]3CC=C4c5sc(-c6cccc(C)c6)nc5CC[C@]4(C)[C@H]3CC[C@@]21C
inactive: T-47D breast 78.6% | BT-549 breast 71.5% | MDA-MB-435 melanoma 82.8% | SW-620 colon 84.8% | MCF7 breast 34.9% | HCT-116 colon 68.2% | HCC-2998 colon 72.5% | KM12 colon 54.3%

COc1ccc(C2=NN(C=O)C(c3ccc(Oc4nc5c(c(=O)n(C)c(=O)n5C)n4C)c(OC)c3)C2)cc1 (stereo not given)
inactive: T-47D breast 75.5% | BT-549 breast 96.9% | MDA-MB-435 melanoma 61.2% | SW-620 colon 104% | MCF7 breast 77.1% | HCT-116 colon 83% | HCC-2998 colon 82.3% | KM12 colon 87.5%

COc1nc2ccccc2cc1/C=C1/C=C(c2ccccc2)NC1=O
active: MDA-MB-435 melanoma -12.5%
inactive: T-47D breast 37.3% | BT-549 breast 51.4% | SW-620 colon 27.7% | MCF7 breast 24.2% | HCT-116 colon 12.7% | HCC-2998 colon 80.6% | KM12 colon 31.5%

Nc1n[nH]c2cccc(C#Cc3cccc(C(=O)Nc4ccc(Cl)c(C(F)(F)F)c4)c3)c12
inactive: T-47D breast 33.5% | BT-549 breast 78.3% | MDA-MB-435 melanoma 42.8% | SW-620 colon 61.8% | MCF7 breast 50.2% | HCT-116 colon 28.5% | HCC-2998 colon 49.4% | KM12 colon 59.4%

C/C(=C(\c1ccc(OCCCN(C)C)cc1)c1ccc(OC(=O)Cc2ccccc2)cc1)c1ccc(Cl)cc1
inactive: T-47D breast 51.2% | BT-549 breast 83.9% | MDA-MB-435 melanoma 57.7% | SW-620 colon 84.6% | MCF7 breast 23.5% | HCT-116 colon 58.3% | HCC-2998 colon 73.6% | KM12 colon 67.4%

C=C(C[n+]1ccccc1)[C@@H]1CC[C@]2(C(=O)OC)CC[C@]3(C)[C@H](CC[C@@H]4[C@@]5(C)CCC(=O)C(C)(C)[C@@H]5CC[C@]43C)[C@@H]12
inactive: T-47D breast 81.4% | BT-549 breast 72.8% | MDA-MB-435 melanoma 77.6% | SW-620 colon 89% | MCF7 breast 82.9% | HCT-116 colon 96.9% | HCC-2998 colon 90.9% | KM12 colon 78.4%

O=C(CSc1nnc(-c2ccc(Cl)c(Cl)c2)n1-c1ccccc1)Nc1ccc(C(=O)/C=C/c2ccc(Cl)cc2)cc1
inactive: T-47D breast 81.8% | BT-549 breast 77.5% | MDA-MB-435 melanoma 94.3% | SW-620 colon 94.4% | MCF7 breast 68.1% | HCC-2998 colon 110% | KM12 colon 99.3%
active: HCT-116 colon 6.82%

CN1CC(c2ccccc2)C(C(=O)c2ccc(Br)cc2)C12C(=O)Nc1ccccc12 (stereo not given)
inactive: T-47D breast 81.5% | BT-549 breast 111% | MDA-MB-435 melanoma 106% | SW-620 colon 95.4% | MCF7 breast 98.5% | HCT-116 colon 86.3% | HCC-2998 colon 99.7% | KM12 colon 101%

C#CC#CC#CC#CC#CC#CC#CC#CC[C@@H]1OC[C@H](COC(=O)O[C@@H](C(=O)O[C@H]2C[C@@]3(O)[C@@H](OC(=O)c4ccccc4)[C@@H]4[C@]5(OC(C)=O)CO[C@@H]5C[C@H](O)[C@@]4(C)C(=O)[C@H](OC(C)=O)C(=C2C)C3(C)C)[C@@H](NC(=O)c2ccccc2)c2ccccc2)O1
inactive: T-47D breast 39.1% | BT-549 breast 34.6% | SW-620 colon 28.5% | MCF7 breast 18% | HCT-116 colon 12.5% | HCC-2998 colon 19.7%
active: MDA-MB-435 melanoma -63.1% | KM12 colon 9.33%

C=CCn1c(SCC(=O)Nc2ccc(C(=O)/C=C/c3cc(OC)c(OC)c(OC)c3)cc2)nnc1-c1cc(-c2ccc(S(N)(=O)=O)cc2)nc2ccccc12
inactive: T-47D breast 81.1% | BT-549 breast 75.2% | MDA-MB-435 melanoma 80.2% | SW-620 colon 76.8% | MCF7 breast 26.5% | HCT-116 colon 17.2% | HCC-2998 colon 105% | KM12 colon 59.8%

COc1ccc(C(=O)/C=C/c2ccc(Cl)cc2)cc1S(N)(=O)=O
inactive: T-47D breast 69.9% | BT-549 breast 12.2% | MDA-MB-435 melanoma 86.2% | SW-620 colon 13.2% | MCF7 breast 18% | HCC-2998 colon 100% | KM12 colon 28.2%
active: HCT-116 colon -78.3%

Cc1cc2nc(C(Cl)Cl)nc(-c3ccccc3)n2n1
inactive: T-47D breast 61.7% | BT-549 breast 86.8% | MDA-MB-435 melanoma 68.9% | SW-620 colon 29.6% | MCF7 breast 41.5% | HCT-116 colon 41.1% | HCC-2998 colon 28.5% | KM12 colon 18.2%

Cn1cc(-c2nc(-c3c[nH]c4ccncc34)cs2)c2cc(F)ccc21
active: T-47D breast -52.2% | MDA-MB-435 melanoma -91% | SW-620 colon -65.7% | MCF7 breast -71.5% | HCT-116 colon -95.4% | HCC-2998 colon -80.6% | KM12 colon -95.1%
inactive: BT-549 breast 69.6%

O=C(Nc1ccccc1CNc1nc(Nc2ccc(OCCN3CCCC3)cc2)ncc1Cl)NC1CCCCC1
inactive: T-47D breast 100% | BT-549 breast 83.7% | SW-620 colon 87.7% | MCF7 breast 55.2% | HCT-116 colon 90.9% | HCC-2998 colon 95.5% | KM12 colon 71.5%
active: MDA-MB-435 melanoma -83.9%

CCN(CC)CCN1C(=O)c2c(c(C)c3c(oc4cc(OC)ccc43)c2C)C1=O
inactive: T-47D breast 104% | BT-549 breast 98.2% | MDA-MB-435 melanoma 95.6% | SW-620 colon 96.3% | HCT-116 colon 94.1% | HCC-2998 colon 103% | KM12 colon 102%
active: MCF7 breast -8.69%

O=C(Nc1ncc(Cc2ccc(Cl)cc2)s1)c1ccc2c(c1)OCCO2
active: MDA-MB-435 melanoma 5.85% | HCT-116 colon 9.61%
inactive: T-47D breast 46.1% | BT-549 breast 38.1% | SW-620 colon 35.4% | MCF7 breast 10.2% | HCC-2998 colon 23.2% | KM12 colon 12.7%

O=C1c2cccnc2C(=O)c2c1c(C(=O)OCCCN1CCOCC1)c1ccccn21
active: T-47D breast 4.62% | BT-549 breast -38.7% | MDA-MB-435 melanoma -32.4% | SW-620 colon -39.3% | MCF7 breast -38.7% | HCT-116 colon -49.6% | HCC-2998 colon 7.61%
inactive: KM12 colon 15.7%

CN1CCN(CCCNC(=O)c2c3c(n4ccccc24)C(=O)c2ncccc2C3=O)CC1
inactive: BT-549 breast 54.8% | KM12 colon 11.3%
active: T-47D breast -4.38% | MDA-MB-435 melanoma -81.1% | SW-620 colon -5.63% | MCF7 breast -43.8% | HCT-116 colon -16.4% | HCC-2998 colon -32.2%

COC(=O)c1cc(-c2ccc(OC)c(OC)c2)[nH]c1N/N=C/c1c(Cl)cccc1Cl
inactive: T-47D breast 40.9% | BT-549 breast 37.7% | SW-620 colon 21.3% | MCF7 breast 14.6% | HCT-116 colon 14.5% | HCC-2998 colon 53.2% | KM12 colon 28.7%
active: MDA-MB-435 melanoma -18.3%

O=C(CN1C(=O)NC2NC(=O)NC21)N/N=C/c1cccc([N+](=O)[O-])c1 (stereo not given)
inactive: T-47D breast 107% | BT-549 breast 102% | MDA-MB-435 melanoma 98.1% | SW-620 colon 105% | MCF7 breast 91.8% | HCT-116 colon 116% | HCC-2998 colon 118% | KM12 colon 104%

O=C(CN1C(=O)c2ccccc2S1(=O)=O)Nc1nc(-c2cc3ccccc3oc2=O)cs1
inactive: T-47D breast 98.7% | BT-549 breast 105% | MDA-MB-435 melanoma 104% | SW-620 colon 103% | MCF7 breast 96.6% | HCT-116 colon 104% | HCC-2998 colon 102% | KM12 colon 101%

CC/C(=C(/c1ccc(Cl)cc1)c1ccc(OCCN2CCCCCC2)cc1)c1ccccc1
inactive: T-47D breast 68.5% | BT-549 breast 114% | MDA-MB-435 melanoma 90.5% | SW-620 colon 44.7% | MCF7 breast 76.3% | HCT-116 colon 62.7% | HCC-2998 colon 97.8% | KM12 colon 55%

O=C1/C(=C/c2ccc(-c3ccc(Cl)cc3)o2)SC(=S)N1CCc1ccc(O)cc1
inactive: T-47D breast 43.9% | BT-549 breast 64.6% | MDA-MB-435 melanoma 19.7% | SW-620 colon 26.6% | MCF7 breast 77.9% | HCT-116 colon 48.8% | HCC-2998 colon 89.6% | KM12 colon 22.9%

C#Cc1ccc(NC(=O)Cc2ccc(/C=C/C(=O)c3nccn3C)cc2)cc1
inactive: T-47D breast 69.2% | BT-549 breast 71.2% | MDA-MB-435 melanoma 83.6% | SW-620 colon 15.8% | MCF7 breast 21.5% | HCT-116 colon 21.6% | HCC-2998 colon 82.3% | KM12 colon 25.6%

COc1ccc(-c2csc(NC(=O)CSc3nc(C)cc(=O)[nH]3)n2)cc1
inactive: T-47D breast 89.2% | BT-549 breast 86.1% | MDA-MB-435 melanoma 108% | SW-620 colon 101% | MCF7 breast 92.8% | HCT-116 colon 102% | HCC-2998 colon 117% | KM12 colon 100%

CC(C)(C#N)c1cc(C(=O)Nc2cc(Nc3ncccc3-c3ncnc4nc[nH]c34)ccc2F)cc(C(F)(F)F)c1
inactive: T-47D breast 52% | BT-549 breast 71% | MDA-MB-435 melanoma 29.5% | SW-620 colon 37.5% | MCF7 breast 57.4% | HCT-116 colon 15.4% | HCC-2998 colon 41.8% | KM12 colon 43.7%

CCN(CC)CCCC(Nc1c2ccc(Cl)cc2nc2ccc(OC)cc12)c1ccncc1 (stereo not given)
inactive: T-47D breast 113% | BT-549 breast 94.6% | MDA-MB-435 melanoma 93% | SW-620 colon 61.9% | MCF7 breast 61.2% | HCT-116 colon 60.8% | HCC-2998 colon 71% | KM12 colon 69.1%

O=C(c1ccc(F)cc1)C1CCN(CCn2c(=O)[nH]c3ccccc3c2=O)CC1
inactive: T-47D breast 102% | BT-549 breast 107% | MDA-MB-435 melanoma 104% | SW-620 colon 102% | MCF7 breast 97.6% | HCT-116 colon 110% | HCC-2998 colon 105% | KM12 colon 104%

c1ccc(-c2nc(N3CCNCC3)c3oc(-c4ccccc4)nc3n2)cc1
inactive: BT-549 breast 106%
active: T-47D breast -41.9% | MDA-MB-435 melanoma -93.9% | SW-620 colon -77.7% | MCF7 breast -62.3% | HCT-116 colon -31.7% | HCC-2998 colon -87.5% | KM12 colon -75.4%
